Bioassay records (PubChem BioAssay)
TDP1 cell noCPT = qHTS for Inhibitors of human tyrosyl-DNA phosphodiesterase 1 (TDP1): qHTS in cells in absence of CPT. DT40 Tdp1-/- hTDP1 cells, no CPT, ATP luminescence, 48 h. Potency, µM (highest dose often 46.2 µM), most hits filed as inhibitors. 420,000 compounds, 15% hits; further: nearly all actives have a fitted effect of over 55% in size
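Camptothecin absent (DMSO only). Human TDP1-complemented DT40 knockout cells, 400 cells/well, 37 °C for minimum 48 hr; ATP measured via CellTiter-Glo, 30 min dark incubation, luminescence.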
TDP1 block = blocks human tyrosyl-DNA phosphodiesterase 1; Q9NUW8; recombinant TDP1, AlphaScreen DNA substrate cleavage; Potency, µM (top dose mostly 130 µM), actives largely listed as inhibitors; 350,000 compounds, 0.28% hits; AID 485290; further: nearly all actives have a fitted effect of over 40% in size
Target sequence (Q9NUW8 whole entry, looked up): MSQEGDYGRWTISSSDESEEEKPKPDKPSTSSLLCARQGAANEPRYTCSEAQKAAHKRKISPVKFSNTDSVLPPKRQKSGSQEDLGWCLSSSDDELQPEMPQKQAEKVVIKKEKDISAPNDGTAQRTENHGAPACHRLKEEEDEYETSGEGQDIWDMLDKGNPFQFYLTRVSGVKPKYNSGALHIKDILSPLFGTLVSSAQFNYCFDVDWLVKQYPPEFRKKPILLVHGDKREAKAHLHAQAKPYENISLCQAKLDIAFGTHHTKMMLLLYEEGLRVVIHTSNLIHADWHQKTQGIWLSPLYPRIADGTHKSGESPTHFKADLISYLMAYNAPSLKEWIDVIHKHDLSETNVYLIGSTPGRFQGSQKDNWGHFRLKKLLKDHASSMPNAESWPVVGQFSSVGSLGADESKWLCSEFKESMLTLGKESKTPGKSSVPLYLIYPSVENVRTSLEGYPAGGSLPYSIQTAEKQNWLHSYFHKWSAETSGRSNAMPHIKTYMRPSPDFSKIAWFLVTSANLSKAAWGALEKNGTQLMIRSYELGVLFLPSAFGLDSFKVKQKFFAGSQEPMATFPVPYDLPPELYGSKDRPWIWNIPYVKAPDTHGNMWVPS
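Steps: enzyme plus compound, 15 min RT; add biotin/phosphotyrosine-FITC oligonucleotide (15 nM final), react 5 min; add donor/acceptor beads (10 ug/ml final), 10 min; read AlphaScreen. Tdp1 at 1 nM final.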
ClpP mod = qHTS Assay for Activators of ClpP | purified B. subtilis ClpP, FRET peptide cleavage, 20 min | Potency, µM (top dose mostly 57.5 µM) | 340,000 compounds, 1.9% hits; active means well fitted falling curve with a large enough effect; inconclusive means small, poorly fitted or top-dose-only effect; inactive means no such curve, though single readings can be large or run the other way; further: the source files actives as falling curves though it sought activators and does not explain the sign; nearly all actives have a fitted effect of over 65% in size
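FRET quenching reversal measured ClpP activation: 10 microg/mL B. subtilis ClpP at pH 8 with the FRET-FV decapeptide, read at 430 nm after 320 nm excitation. The 20-min minus 0-min signal was scaled between DMSO/no-enzyme wells and ADEP (5.8 microM final).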
TDP1 cell CPT = growth inhibition of DT40 Tdp1-/-;hTDP1 cells with camptothecin (screen for TDP1 inhibitors). 420,000 compounds, 12% hits. AID 686979. Potency, µM (highest dose often 46.2 µM), most hits filed as inhibitors. chicken DT40 Tdp1-/-;hTDP1 cells + 20 nM CPT, ATP luminescence, 48 h; further: nearly all actives have a fitted effect of over 55% in size
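Chicken DT40 Tdp1-/- cells stably complemented with human TDP1 were seeded at 400 cells/well in medium containing 20 nM camptothecin, exposed to pin-transferred compounds, and grown at 37 °C for at least 48 hr. Viability was read as ATP luminescence.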
Hits are given with their value; 0 = inactive; ? = inconclusive; - = no result shown; [ ] = remark or other dose. Only some compounds are listed: those with a hit (about 17% of all), similar ones and a draw of the others. Unless noted, the call rests on the fitted dose curve; in most records, active means well fitted curve in the direction sought with a large enough effect; inconclusive means small, poorly fitted or top-dose-only effect, or another doubt; inactive means no such curve, though single readings can be large; an effect the other way counts as inactive or inconclusive.

SMILES | TDP1 cell noCPT | TDP1 block | ClpP mod | TDP1 cell CPT
COc1ccc(N2CCN(C(=O)CSc3nnc4c(C)cc5cc(C)ccc5n34)CC2)cc1 | ? | 0 | 0 | ?
CN(Cc1cccnc1)C(=O)Cc1ccc(NS(=O)(=O)c2cccc(C(F)(F)F)c2)cc1 | ? | 0 | - | 0
O=C(CSc1nccn1-c1ccccc1)N1CCc2ccccc21 | 0 | 0 | 0 | 0
CS(=O)(=O)N1CCN(c2ccc(NC(=O)C(c3ccccc3)c3ccccc3)cc2)CC1 | ? | 0 | 0 | 0
CSCC[C@@H](CO)NC(=O)[C@H]1O[C@@H](n2ccc(=O)[nH]c2=O)[C@H](O)[C@@H]1O | 0 | - | 0 | 0
CCOC(=O)c1c(NC(=O)C(C)OC(=O)c2ccc(NC(=O)CC#N)cc2)sc2c1CCCC2 (configuration not stated) | ? | - | 0 | 23µM
COCCCN(C(=O)c1ccccc1)c1nc(-c2ccc(OC)cc2)cs1 | 16.4µM | 0 | 0 | 18.4µM
COc1cc(/C=C/C(=O)O)cc(S(=O)(=O)Nc2ccc(S(=O)(=O)N3CCCCC3)cc2)c1OC | 0 | 0 | 0 | 0
O=C(O)c1cccnc1SC1CC(=O)N(CCc2ccccc2)C1=O (configuration not stated) | 0 | 0 | 0 | 0
Cc1cc(C2(c3cc(C)c(O)cc3C)OS(=O)(=O)c3ccccc32)c(C)cc1O | - | 0 | - | -
Cc1ccc2cc(CN(Cc3ccco3)Cc3nnnn3Cc3ccco3)c(=O)[nH]c2c1 | 11µM | 0 | 0 | ?
Cc1ccc(-c2nc(-c3cccs3)c(-c3cccs3)[nH]2)cc1 | 12µM | 0 | ? | 15µM
COc1ccc(OC)c(/C=N/NC(=O)c2cc3c(OC)cc(OC)cc3[nH]2)c1 | ? | 0 | 0 | ?
O=C(NCC12CC3CC(CC(C3)C1)C2)c1cc2n(n1)C(C(F)(F)F)CC(c1ccco1)N2 (configuration not stated) | 15µM | 0 | 0 | 10µM
COc1cccc(-c2nn(C)c3sc(C(=O)NCc4ccc(OC)cc4OC)cc23)c1 | ? | 0 | 0 | ?
CCN(CC)S(=O)(=O)c1ccc(N2CCOCC2)c(NC(=O)c2cc3ccccc3o2)c1 | ? | - | 0 | ?
S=C(NCc1ccccc1)NNc1ccccc1 | 5.8µM | 0 | 0 | 4.6µM
CN(C(=O)CN1CCN(c2cnn(-c3ccccc3)c(=O)c2Cl)CC1)C1CCS(=O)(=O)C1 (configuration not stated) | 0 | 0 | 0 | 0
O=C(Nc1cc(Sc2ccccn2)cc([N+](=O)[O-])c1)c1cccc(Cl)c1 | ? | 0 | 0 | ?
NC(=O)[C@@H]1CCCN1C(=O)CC1(c2cccc(F)c2)CC(=O)N(C2CCCC2)C1=O (some centres not stated) | 0 | - | - | 0[9.04 µM]
Cc1ccc(NC(=O)COC(=O)C(NS(=O)(=O)c2ccc(Cl)cc2)C(C)O)cc1C (configuration not stated) | ? | 0 | 0 | 25.9µM
COc1ccccc1OCC(=O)NNC(=S)NC(=O)c1ccco1 | 18µM | 0 | 0 | ?
CCN(C(=O)c1cc2c(=O)[nH]c3ccc(C)cc3c2s1)c1ccccc1C | 2.9µM | - | - | 2.6µM
COc1cc2c(cc1OC)CN(C(=O)CSC1=NCCS1)CC2 | 21µM | - | 0 | ?
Cc1ccc(S(=O)(=O)N2CCC(=O)N(C(COCc3ccccc3)Cc3ccccc3)CC2)cc1 (configuration not stated) | 12µM | 0 | 0 | ?
SMILES | TDP1 cell noCPT | TDP1 block | ClpP mod | TDP1 cell CPT
Clc1ccc(-c2nnc(CSc3nnc(-c4cccs4)n3Cc3ccccc3)o2)cc1 | 2.9µM | 0 | 0 | 6.5µM
CC(C)C[C@H]1CNC(=S)N1C[C@H]1CCCN1C[C@H](Cc1ccccc1)N1C[C@H](Cc2ccc(O)cc2)N(CC2CCCCC2)C1=S | 23µM | - | 0 | 16µM
NC(=O)c1c(NC(=O)C2COc3ccccc3O2)sc2c1CCN(Cc1ccccc1)C2 (configuration not stated) | 0 | 0 | - | 0
Cc1cccc(-c2nc3c4ccccc4n(CC(=O)Nc4cccc(F)c4)c(=O)n3n2)c1 | ? | 0 | 0 | ?
COc1ccc(OC)c(NC(=O)Nc2nc(C(N)CCc3ccccc3)cs2)c1 (configuration not stated) | 9.2µM | - | 0 | 7.3µM
CC(C)OC(=O)CN1C(=O)S/C(=C/c2ccc(N3CCCCC3)o2)C1=O | 20µM | 0 | 0 | 16µM
CCOc1ccc(C(=O)Nc2ccc(-c3nc4cc(C)ccc4o3)cc2)cc1 | - | 0 | 0 | -
Cc1ccc2nc(-c3cccnc3)c(Nc3ccccc3C)n2c1 | ? | 0 | 0 | 16µM
CC(=O)Oc1cccc(/C=c2\sc3nc(-c4ccco4)nn3c2=O)c1 | 16µM | - | 0 | ?
CCCc1ccc(S(=O)(=O)N2CCN(C(=O)CN3C(=O)NC(C)(C4CC4)C3=O)CC2)cc1 (configuration not stated) | 0 | - | 0 | 0
Cc1nc2cc(F)ccc2n1C1CCN(C(=O)c2c(F)cccc2F)CC1 | 21µM | 0 | ? | 12µM
O=C(C[n+]1cc(Br)cc2ccccc21)c1ccc(Cl)cc1 | 18µM | - | 0 | ?
CC(NC(=O)CCc1nnc(-c2ccc(-c3ccccc3)cc2)o1)c1nc2ccccc2[nH]1 (configuration not stated) | 16µM | 0 | 0 | 18µM
CC1(C)CC(=O)c2cnc(N3CCc4ccccc43)nc2C1 | 25.9µM | 0 | - | ?
Cc1ccc(NC(=O)CSCC(=O)Nc2ccccc2N2CCCC2)cc1 | ? | - | - | 0
Cc1ccc(C)c(CNC(=O)c2ccc3c(c2)nc2n3CCC(C)C2)c1 (configuration not stated) | 20.6µM | 0 | 0 | ?
Cc1ccc(C)c(N2CCN(S(=O)(=O)c3ccc4[nH]c5c(c4c3)CCCCC5)CC2)c1 | - | 0 | ? | -
CCN(C(=O)c1cc2c(=O)n3cccc(C)c3nc2n1CCCOC)C1CCCCC1 | 16µM | 0 | 0 | 21µM
CCCCN=C1NC(=O)C(CC(=O)NCCc2ccc(OC)cc2)S1 (configuration not stated) | 0 | 0 | 0 | 0
OC1OC[C@H](O)[C@@H](O)[C@@H]1O (some centres not stated) | - | 0 | - | -
COC1CCN(Cc2c(C(=O)N3CCc4ccccc4C3)nc3ccc(Cl)cn23)CC1 | 0 | 0 | 0 | 0
CC(=O)Nc1ccccc1-c1nc(CNC(=O)c2cccc(-n3cccn3)c2)c(C)o1 | 0 | - | - | 0[9.04 µM]
Cc1ccc(C(=O)C[n+]2cccc3ccccc32)cc1 | 18µM | 0 | ? | ?
O=C1CN(C(=O)c2cc([N+](=O)[O-])ccc2Cl)C(c2ccc(F)cc2)c2cc(F)ccc2N1 (configuration not stated) | 15µM | 0 | 0 | ?
Cc1cc(C)c(C)c(S(=O)(=O)N2CCN(C(=O)CCC(=O)N3CCOCC3)CC2)c1C | 0 | 0 | 0 | 0
SMILES | TDP1 cell noCPT | TDP1 block | ClpP mod | TDP1 cell CPT
CCN1C(=O)[C@@H]2[C@@H](c3ccc(-c4ccc(C(C)=O)cc4)c(OC)c3)N3CCC[C@@]3(C(=O)OC)[C@@H]2C1=O | ? | 0 | 0 | ?
Cc1cccc(N2C(=O)CC(N3CCN(c4ccccn4)CC3)C2=O)c1 (configuration not stated) | 0 | 0 | - | 0
COc1ccc(C2=CSC3=C(C(=O)c4cccc(S(=O)(=O)N(C)C)c4)CCN23)cc1 | 16µM | 0 | 0 | 23µM
C=CCn1c(COc2ccccc2)nnc1SC(C)C(=O)N/N=C/c1cc(Cl)ccc1O (configuration not stated) | 21µM | 0 | 0 | ?
Cc1cc(C(=O)NCc2cccs2)c(C)o1 | 18µM | 0 | 0 | 26µM
O=[N+]([O-])c1ccc(COc2ccc(CN3CCCCC3)cc2)cc1 | ? | - | 0 | ?
O=C(/C=C\N1CCOCC1)c1ccc(Br)cc1 | 0 | - | 0 | 0
